This is an account of results in ChEMBL document CHEMBL4513216, “Probing the Open Global Health Chemical Diversity Library for Multistage-Active Starting Points for Next-Generation Antimalarials” (ACS Infect Dis, 2020).

Out of some 69,000 compounds screened, about 8,600 (12%) showed an effect of 50% or more. Many of the other results were omitted from the sample, so strong results are more common in it than they were.

The assay concerns Plasmodium berghei. Kind of assay: Screen against P. berghei liver stage (PbLuc), transformed with Luciferase, at 10uM. Format: functional, HepG2. The following applies: tested at 10 uM.
For `NC1CCCCN(Cc2cc(C3CCCCC3)no2)C1` (stereo not given), the INHIBITION worked out at 57.8%. In the case of `O=C(Nc1nc2c(s1)CN(S(=O)(=O)C1CC1)CC2)c1ccc(Cl)s1`, the INHIBITION was 73.3%.

For the compound `Cc1ccc(CN2CCC3(CC2)C(=O)N(C)c2ccccc23)s1`, the INHIBITION was 31.8%. Take `Cc1ccc2c(ccn2CCC(=O)NC[C@@H]2CCCN3CCCC[C@H]23)c1`: the INHIBITION amounted to -3.95%.

As to `O=C(NCCc1cccnc1)c1nc2c(s1)CCCN2C(=O)C1CC1`, the INHIBITION is reported as 35.8%. For `CCOc1ccccc1OC1CCN(C(=O)c2cnsn2)CC1`, the INHIBITION is recorded as 21.5%. For the compound `Nc1cc(C(=O)N2C[C@@H]3CC[C@H]2CN(Cc2cccnc2)C3)ccn1`, the INHIBITION stood at 4.64%. For `CC(C)n1ncc2cc(NC(=O)N3CCC(CO)CC3)cnc21`, the INHIBITION is reported as 29.7%.

On to `COCC(=O)N1CCCC(c2cccc(-n3ccnc3)n2)C1` (stereo not given), for which the INHIBITION is on record as 36.7%. The result for `CC(C)NC(=O)C1CN(C(=O)Nc2ccccc2)CC12CCOCC2` (stereo not given) reads 17.6%. In the case of `CCCc1n[nH]c(C2CN(C(=O)c3cc(C4CC4)on3)CCO2)n1` (stereo not given), the INHIBITION is on record as 14%. The result for `C[C@@H]1CN(Cc2cccc(F)c2)C[C@]12CCN(Cc1cccnc1)C2=O` reads -13.4%; that for `COCCOCC(=O)Nc1nc2c(OC)cc(F)cc2s1`, 7.65%; that for `O=S(=O)(c1cccnc1)N1C[C@@H]2COC[C@]2(CN2CCOCC2)C1`, 55.5%. The result for `Cc1nc(Nc2ncccn2)cc(C2CCCN2C(C)C)n1` (stereo not given) reads -0.902%; that for `CC(NC(=O)N(C)CCCOc1ccccc1)c1nncn1C` (stereo not given), 0.914%. To `CCc1cnc(N2C[C@@H](NC(=O)c3cscn3)[C@H]3COC[C@H]32)nc1` belongs -82.5%. Regarding `OCc1nnn2c1CN(Cc1cccnc1)CCC2`, the INHIBITION is reported as 29%. With `CN(C)c1nc2c(c(N3CCC(O)CC3)n1)CN(CC(C)(C)C)CC2`, the INHIBITION is listed as 22.4%. Consider `O=C(c1cc(Cn2ccc3ccccc32)[nH]n1)N1CCOCC1`, for which the INHIBITION is given as 16.2%. On to `CN(C)c1ccc(C(=O)N2CCCc3cc(OC(F)(F)F)ccc32)cn1`, for which the INHIBITION is reported as 26.7%.

With `N#Cc1cccnc1N1CCC(C2CCCCCN2C(=O)C2CC2)CC1` (stereo not given), the INHIBITION is -1.3%. The result for `Cc1nc(Nc2nnc(C)s2)cc(C2CCCN2C)n1` (stereo not given) reads 21.6%; that for `CC(C)C(NCc1ccc(Cn2cncn2)cc1)c1ccc(F)cn1` (stereo not given), 71.2%. `O=C(c1cc(-n2cccn2)ccc1Cl)N1CCC(N2CCCC2=O)CC1`: the INHIBITION is recorded as 18.5%. For the compound `O=C(NCCO)c1cc(-c2ccc3c(c2)CCO3)n[nH]1`, the INHIBITION came to 5.85%. To `CO[C@@]1(C)C[C@@H](O)C12CCN(C(=O)CCn1c(C)cccc1=O)CC2` belongs 46.4%; to `O=C(NCCNc1ccc(C(F)(F)F)cn1)c1ccoc1`, 22.8%.

With `CC(C)c1nn(C)c(N(C)C)c1CNC1CCOc2ccccc21` (stereo not given), the INHIBITION was determined as 12.2%. In the case of `CCN(CC)C(CNS(=O)(=O)c1ccc(C(C)=O)cc1)c1ccco1` (stereo not given), the INHIBITION is on record as 26.4%. As to `N#Cc1cc(F)ccc1CN1CCCC1Cn1cccn1` (stereo not given), the INHIBITION is 66.7%. As to `Cc1cnc(N2CCC3(C2)C(=O)N(C)CCN3Cc2cccnc2)nc1` (stereo not given), the INHIBITION is listed as -50.6%.

In the case of `Cc1cc(C(N)=O)ccc1NC(=O)c1nc(N2CCCCC2)ncc1Cl`, the INHIBITION came to 49.3%.

Take `COc1cc(C(=O)Nc2cn[nH]c2)ccc1C`: the INHIBITION is reported as 10.45%. Regarding `COCC1COCCC12CCN(Cc1nccs1)CC2` (stereo not given), the INHIBITION was 22.6%. `O=C1CCC(=O)N1CCN1CCN(c2cc(F)ccc2F)CC1`: the INHIBITION was found to be 79.1%. Regarding `O=C(c1ccc2c(c1)[nH]c(=O)n2C1CCCC1)N1CCC1`, the INHIBITION was 21.1%.

`O=S(=O)(c1ccc(F)cc1)N1CCCC(c2nccs2)C1` (stereo not given): the INHIBITION came to 13.5%. As for `CCC(CNC(=O)Cn1ccnc1)Oc1cccc(F)c1` (stereo not given), the INHIBITION came out at 42.4%.

For `Cc1cccc(NC(=O)c2nn(C3CCS(=O)(=O)C3)c3c2CCCC3)n1` (stereo not given), the INHIBITION is recorded as 30.8%. For `O=C(NCC1CCCO1)c1cc(Sc2ncccn2)ccn1` (stereo not given), the INHIBITION came out at 32.8%. Turning to `Cc1ccc(O)c(C(=O)N2CCOCC2c2c(C)nn(C)c2C)c1` (stereo not given), the INHIBITION was -57.4%.

For `Cc1cnc(C(=O)NCc2cccnc2OC(C)C)cn1`, the INHIBITION is on record as 33.7%. In the case of `O=C(c1ccc(O)nc1)N1Cc2ccccc2OC2(CCOCC2)C1`, the INHIBITION stood at 25.6%. On to `Cn1ncc2c(=O)[nH]c(CN(Cc3ccco3)C3CCCC3)nc21`, for which the INHIBITION was 54.3%. To `Cn1ccnc1CN1CCc2c(COCC3CC3)nn(C)c2C1` belongs 38.5%; to `CO[C@@H]1CCC[C@@H](NC(=O)C(C)(C)c2cccc(F)c2)[C@H]1O`, 10.855%. Turning to `Fc1ccc(-c2noc(CN3CCC(c4cc[nH]n4)CC3)n2)cc1`, the INHIBITION is on record as 34.6%. Consider `Cc1cc(C(F)(F)F)c2c(=O)n(Cc3cc(C)on3)n(C)c2n1`, for which the INHIBITION stood at 42.1%. The result for `O=C(NCCc1cccc(F)c1)c1nc2c(s1)CCCN2C(=O)C1CC1` reads 52.1%; that for `CS(=O)(=O)N1CCC(CNC(=O)c2cnccn2)CC1`, 43.8%; that for `CN(CC1(C)COC1)C(=O)c1cc(-c2ccnn2C)nc2ccccc12`, 1.9%. `Cc1nc(CN)cc(NCc2ccccc2-n2cncn2)n1`: the INHIBITION is given as 33.7%. In the case of `CC(NCc1ccc(OCC(N)=O)cc1)c1ccc(Cl)cc1` (stereo not given), the INHIBITION is listed as 43.3%. For the compound `CS(=O)(=O)N[C@H]1COC[C@@H]2CN(Cc3ccco3)C[C@@H]21`, the INHIBITION was -19.1%.

In the case of `CCCc1nnc(SCc2cc(=O)n3c4c(sc3n2)CCCC4)[nH]1`, the INHIBITION was found to be -4.35%.

`COCC(=O)N1CC[C@]2(O)CCN(C(=O)CCc3ccsc3)C[C@@H]2C1`: the INHIBITION worked out at 26.9%. On to `Cc1ccc(NC(=O)CN(C)C(=O)c2ccc(-n3cccc3)nc2)nc1`, for which the INHIBITION was 68.9%. For `CCn1cc(NC(=O)C2CCN(Cc3nc(C(C)C)no3)CC2)cn1`, the INHIBITION is given as 53.9%.

For the compound `CS(=O)(=O)c1cnc(CC2CC2)nc1C1CCCNC1` (stereo not given), the INHIBITION is listed as 41.7%. For `O=C(O)CSc1nnc(-c2ccn[nH]2)n1-c1ccccc1C(F)(F)F`, the INHIBITION came to 27.4%. Turning to `Cc1cc(CN(C)C(=O)C(c2cccnc2)N2CCOCC2)n[nH]1` (stereo not given), the INHIBITION came to 51.7%. For `Cc1cnn(CC2CCCN2C(=O)c2cccc(-n3ccc(C)n3)c2)c1` (stereo not given), the INHIBITION is given as -17%. Regarding `Cc1nnsc1CN(C)C(=O)CN1CC2(CCNCC2)OC1=O`, the INHIBITION is 51.8%. To `Cc1nc(CN2CCCN(Cc3nccn3C(C)C)CC2)no1` belongs 29.7%; to `CN(C)CC(=O)N1CCc2ncnc(-c3ccsc3)c2CC1`, 70.4%.

Regarding `CS(=O)(=O)CC1(CNc2c(C#N)cnc3ccc(Cl)cc23)CC1`, the INHIBITION was determined as -14.1%. Consider `CN(C)c1cc(C(=O)NCc2cccnc2-n2cncn2)ccn1`, for which the INHIBITION turned out to be 83.7%.

Turning to `CN(C)CCN1C(=O)CCC12CCN(C(=O)CC1CC1)CC2`, the INHIBITION is -12.2%. In the case of `CCCn1nc2c(cc1=O)CN(CC(=O)Nc1nnc(C)s1)CC2`, the INHIBITION was 26.3%.

Consider `CCCn1cc(NC(=O)Nc2ccc(F)c(C(=O)NC)c2)cn1`, for which the INHIBITION stood at 11.3%. As for `CN1CC2(CCN(C(=O)C3CCC3)CC2)COc2ccccc2S1(=O)=O`, the INHIBITION was determined as 20.4%.

With `CCC1=N[C@@]2(CC[C@@H]3CN(C(=O)NCc4ccccc4)C[C@@H]32)C(=O)N1C`, the INHIBITION is 25%. The result for `CCC(CN1CCCC1)n1cncc1-c1cnn(-c2ccc(F)cc2)c1` (stereo not given) reads 43.55%. Turning to `CN1CC(C(=O)NCCc2ccc3c(c2)OCO3)CC1=O` (stereo not given), the INHIBITION came out at 20%.

As for `CNc1nnc(CCn2nc(C)c(Br)c2C)s1`, the INHIBITION is reported as 7.38%. With `CN1C(=O)C2(CCN(c3ncccc3C(=O)O)CC2)c2ccccc21`, the INHIBITION was -20.6%. With `Cc1ccc(-c2snnc2C(=O)NCCCO)cc1`, the INHIBITION came out at -19.7%. On to `CCCOc1cc(C)ccc1NC(=O)NCCNC(C)=O`, for which the INHIBITION was found to be 1.06%.

Regarding `COc1cc(NC(=O)N2CCCC2c2nncn2C)ccc1Br` (stereo not given), the INHIBITION is 55.6%. Turning to `CNS(=O)(=O)c1ccc(C(=O)N2CCCC2c2ccccc2C)o1` (stereo not given), the INHIBITION is on record as 7.27%. `Cc1cc(NC(=O)CN2CCCC2c2noc(C(C)C)n2)on1` (stereo not given): the INHIBITION amounted to -7.31%. As to `CCc1cnc(N2CC[C@H]3[C@@H]2CCC(=O)N3c2cccnc2)nc1`, the INHIBITION is recorded as -24.1%. With `COc1ccc(CN2C[C@@H]3OCCN(c4ncccn4)[C@@H]3C2)cc1`, the INHIBITION is 32.4%.

`Cc1ccc(CNCc2nnc3n2CC(C(F)(F)F)CC3)o1` (stereo not given): the INHIBITION turned out to be 65.9%. The result for `Cc1cc(C)n(C2CCCN(C(=O)Cc3ccc(C#N)cc3)C2)n1` (stereo not given) reads 29.7%; that for `CCOc1ncccc1NC(=O)N1CCC(CN2CCOCC2)CC1`, 31.65%; that for `Cc1ccc(-c2noc(CN3CCn4c(nnc4C4CC4)C3)n2)cc1`, -32.345%.

In the case of `O=C(O)c1cncc(Cc2ccccc2F)c1`, the INHIBITION is -8.58%.

For `O=C(c1cccnc1)N1CCCC1C1CCN(Cc2ccccc2)CC1` (stereo not given), the INHIBITION is 73.6%. With `CCOCCN1C[C@@H]2CCCO[C@@H]2[C@H](NC(=O)c2cnoc2C)C1`, the INHIBITION turned out to be 32.1%.

As to `CCCc1nnc(NC(=O)N2CCCC2c2ccncc2)s1` (stereo not given), the INHIBITION is listed as 59.2%.

Take `N#Cc1ccc(Cl)cc1NCC1CCOC1` (stereo not given): the INHIBITION came to -10.5%. Turning to `N#Cc1cccc(C(=O)N2CCn3c(Cn4cncn4)cnc3C2)c1`, the INHIBITION amounted to -17.2%. `O=C(Cn1nc2c(cc1=O)CCCC2)NC(C(=O)O)c1ccccc1` (stereo not given): the INHIBITION is given as 69.8%. With `CS(=O)(=O)c1ccc(CN2CCCC3(C2)C(=O)Nc2ccccc23)cc1` (stereo not given), the INHIBITION is on record as 69%. The result for `CSc1ccc(C(=O)N2CC(=O)N(Cc3ccccc3)CC(O)C2)cc1` (stereo not given) reads -42.1%. For `CC(C)C(NC(=O)c1ccc(=O)[nH]c1)c1nnc2n1CCNCC2` (stereo not given), the INHIBITION was 12.6%.

Regarding `CN(CCc1ccccn1)CCc1nccs1`, the INHIBITION turned out to be 40.9%. To `O=C(NCc1cnc2n1CCN(CC1CC1)C2)C1CC1` belongs -30%.
